Experimental data from PubChem BioAssay (NCATS).
Results filed as inconclusive are left out. The source made the active and inactive calls. Calls follow the shape of the full dose curve; tested in HEK293 reporter line.

Key:
[1] = qHTS for Inhibitors of the Functional Ribonucleoprotein Complex (vRNP) of Lassa (LASV) Arenavirus: LASV Primary Screen - GLuc reporter signal (AID 1347082); also: nearly all actives have a fitted effect of over 60% in size
[2] = qHTS for Inhibitors of the Functional Ribonucleoprotein Complex (vRNP) of Lassa (LASV) Arenavirus: Viability assay - alamar blue signal for LASV Primary Screen (AID 1347083); also: nearly all actives have a fitted effect of over 80% in size
[3] = qHTS for Inhibitors of the Functional Ribonucleoprotein Complex (vRNP) of Lymphocytic Choriomeningitis Arenaviruses (LCMV): Viability assay - alamar blue signal for LCMV Primary Screen (AID 1347085); also: nearly all actives have a fitted effect of over 80% in size

Measured: Potency
Also: series mostly up to about 57 µM.

OCc1ccccc1O
inactive: all assays above

CC(=O)Oc1ccc2c(c1)CC[C@@H]1[C@@H]2CC[C@]2(C)[C@@H](O)CC[C@@H]12
inactive: all assays above

CCC(=O)O[C@]1(C(=O)SCF)[C@H](C)C[C@H]2[C@@H]3C[C@H](F)C4=CC(=O)C=C[C@]4(C)[C@@]3(F)[C@@H](O)C[C@@]21C
inactive: all assays above

O=C(Nc1ncc([N+](=O)[O-])s1)c1cccs1
inactive: all assays above

CC1(C)O[C@@H]2C[C@H]3[C@@H]4C[C@H](F)C5=CC(=O)CC[C@]5(C)[C@H]4[C@@H](O)C[C@]3(C)[C@]2(C(=O)CO)O1
inactive: all assays above

CN1CCN(C2Cc3ccccc3Sc3ccc(Cl)cc32)CC1 (centres undefined)
inactive: all assays above

CSc1ccc(/C=C2/C(C)=C(CC(=O)O)c3cc(F)ccc32)cc1
inactive: all assays above

CCN(CC)C(=O)Nc1ccc(OCC(O)CNC(C)(C)C)c(C(C)=O)c1 (centres undefined)
inactive: all assays above

C/C(=C(/OCCOc1ccc(Cl)cc1)c1ccc(Cl)cc1Cl)n1ccnc1
inactive: all assays above

C/C=C(/C(=C/C)c1ccc(OC(C)=O)cc1)c1ccc(OC(C)=O)cc1
inactive: all assays above

Cc1ccc(CCn2c3c(c4cc(Cl)ccc42)CN(C)CC3)cn1
inactive: all assays above

Cc1ncc(COP(=O)(O)O)c(C=O)c1O
inactive: all assays above

COc1ccccc1N1CCN(CC(O)COc2cccc3ccccc23)CC1 (centres undefined)
inactive: all assays above
